# Measured values: patent publication US20060069055, “Delivery of polynucleotides” (published 2006)
# Target: NF-kB p65/p50 heterodimer (Homo sapiens, UniProt Q04206;P19838 Q04206:1-551,P19838:1-433)
# Test: EMSA; competition against labelled probe 113/114
# Conditions: protein: extract; tags: nuclear extract of LPS-stimulated THP-1 cells; dsDNA, one strand shown; PS at the 4 most 3' linkages of both strands
# Description: The EMSA assay was employed to characterize oligonucleotide decoys for the NF-κB transcription factor. […] Using the above modified oligonucleotides to compete for binding for the above-mentioned NF-κB family members, it was possible to compare the binding affinity of these oligonucleotides against the high affinity radiolabeled probe and each other. This assay has also enabled the design of a decoy which selectively binds particular members of the NF-κB family. By using increasing concentrations of various oligonucleotides, it was observed that, by deleting or changing targeted residues in the binding site, it was possible to specifically decrease the binding of the decoy molecule to p50/p50 homodimers, while retaining the affinity for p65/p50 and cRel/p50 heterodimers.
# The NF-κB gel shift assays (EMSA) were performed as follows. A double-stranded oligonucleotide containing a consensus NF-κB binding site (5′ […].GGC 3′) (SEQ ID NO: 26) was end-labeled with γ³²P-ATP using T4 Polynucleotide Kinase (Promega). […] The dried gels were imaged and quantitated using a Typhoon 8600 Phosphorlmager (Amersham) and ImageQuant software. […]
# Sequence of NF-kB p65/p50 heterodimer (Q04206 whole entry, chain 1 of 2): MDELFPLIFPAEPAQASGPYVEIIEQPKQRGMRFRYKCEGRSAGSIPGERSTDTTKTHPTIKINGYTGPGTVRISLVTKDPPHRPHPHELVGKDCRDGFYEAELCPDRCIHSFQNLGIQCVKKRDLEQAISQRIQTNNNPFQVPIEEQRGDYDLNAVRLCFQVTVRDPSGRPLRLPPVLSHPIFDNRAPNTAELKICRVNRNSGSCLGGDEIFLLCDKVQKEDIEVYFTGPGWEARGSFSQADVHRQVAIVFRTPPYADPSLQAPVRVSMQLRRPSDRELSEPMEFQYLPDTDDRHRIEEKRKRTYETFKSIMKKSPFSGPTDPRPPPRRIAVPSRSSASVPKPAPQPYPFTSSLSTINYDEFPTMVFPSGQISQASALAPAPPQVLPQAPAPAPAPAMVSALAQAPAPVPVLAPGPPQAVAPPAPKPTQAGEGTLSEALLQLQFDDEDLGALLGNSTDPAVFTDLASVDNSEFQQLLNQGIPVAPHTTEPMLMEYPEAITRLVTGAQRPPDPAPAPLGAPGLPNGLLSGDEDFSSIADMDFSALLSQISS
# Sequence of NF-kB p65/p50 heterodimer (P19838 1-433, chain 2 of 2): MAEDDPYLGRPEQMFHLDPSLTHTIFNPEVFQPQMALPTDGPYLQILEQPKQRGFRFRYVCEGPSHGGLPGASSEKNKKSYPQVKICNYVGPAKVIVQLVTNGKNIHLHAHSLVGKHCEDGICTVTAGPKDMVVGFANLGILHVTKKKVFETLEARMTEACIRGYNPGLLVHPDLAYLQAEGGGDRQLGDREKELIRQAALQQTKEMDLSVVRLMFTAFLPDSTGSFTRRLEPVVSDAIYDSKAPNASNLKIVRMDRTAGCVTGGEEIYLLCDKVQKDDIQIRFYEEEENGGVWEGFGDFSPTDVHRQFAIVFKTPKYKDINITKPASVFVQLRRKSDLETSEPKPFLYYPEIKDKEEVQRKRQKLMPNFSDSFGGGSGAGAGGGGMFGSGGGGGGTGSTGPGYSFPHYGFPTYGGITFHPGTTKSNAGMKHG
sequence,measurement,value
AGTTGAGGACTTTCCAGGC,IC50,85 fold molar excess
